Data reported in PubChem BioAssay (EPA / NIEHS).
Inconclusive results are not listed. Calls of active or inactive are those of the source. How the source made its calls, unless noted: active means hit-call score of the fitted dose curve at least 0.9, where 1 is the maximum; inconclusive means response in the unintended direction; inactive means score below 0.9.

Experiments:
[1] = tested on: SRY-box transcription factor 17 (SOX17) Protein Expression, Deisenroth Lab, SOX17 (gene 64321); assay: CCTE_Deisenroth_DEVTOX-GLR_Pluri_SOX17: CCTE's DevTox GLR-Pluri Assay Evaluation of SRY-box transcription factor 17 (SOX17) Protein Expression, Deisenroth Lab (AID 2284427)
Procedure, shortened: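 Seed cells 24 h; differentiate 48 h, dosing at 0 and 24 h (1 nM - 200 uM); fix, stain nuclei, image 5 fields per well; count SOX17+ cells over total cells and subtract 0.2% DMSO control.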

[2] = tested on: SRY-box transcription factor 2 (SOX2) Protein Expression, Deisenroth Lab, SOX2 (gene 6657); assay: CCTE_Deisenroth_DEVTOX-GLR_Pluri_SOX2: CCTE's DevTox GLR-Pluri Assay Evaluation of SRY-box transcription factor 2 (SOX2) Protein Expression, Deisenroth Lab (AID 2284428; active means hit-call score of the fitted dose curve at least 0.9, where 1 is the maximum; inactive means score below 0.9)
Procedure, shortened: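 SOX2 expression frequency is scored in a human pluripotent reporter line, RUES2-GLR, exposed to chemicals twice over 48 h. Imaging-based SOX2+ cell percentage is normalized as change versus 0.2% DMSO.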

[3] = tested on: Brachyury (BRA) Protein Expression, Deisenroth Lab, TBXT (gene 6862); assay: CCTE_Deisenroth_DEVTOX-GLR_Pluri_BRA: CCTE's DevTox GLR-Pluri Assay Evaluation of Brachyury (BRA) Protein Expression, Deisenroth Lab (AID 2284429)
Procedure, shortened: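 An inducible fluorescent BRA reporter in RUES2-GLR cells tracks mesoderm differentiation. Compounds (10 concentrations, 1 nM - 200 uM) are dosed twice within a 48-h differentiation. The endpoint subtracts the 0.2% DMSO control from percent BRA+ cells.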

[4] = CCTE_Deisenroth_DEVTOX-GLR_Pluri_CellCount: Viability Assessment in CCTE's DevTox GLR-Pluri Assay Evaluation of Total Cell Counts, Deisenroth Lab (AID 2284430; active means hit-call score of the fitted dose curve at least 0.9, where 1 is the maximum; inactive means score below 0.9)
Procedure, shortened: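 RUES2-GLR human pluripotent cells, seeded 24 h, then differentiated 48 h with two chemical exposures 24 h apart; 10-point series 1 nM - 200 uM. Fixed, nuclear-stained, imaged (5 fields/well); nuclei count as % change vs 0.2% DMSO.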

Measured: outcome

O=P1(N(CCCl)CCCl)NCCCO1 (centres undefined)
inactive: all assays above
